From ChEMBL document CHEMBL4513146, “CO-ADD screening of Karazin Kharkiv National University (Ukraine) compounds” come the findings set out here.

The subject of experiment [1] is Klebsiella pneumoniae. The note with it: Concentration 32 ug.mL-1;; ASSAY_TEST Inhibition of Bacterial Growth; detection method Absorption (OD600); MEDIA CAMHB; plate type 384well; NBS; CORNING #3640; time 18 hr.
Experiment [2] deals with Candida albicans. The note with it: Concentration 32 ug.mL-1; ASSAY_TEST Inhibition of Fungal Growth; detection method Absorption (OD530).
The subject of experiment [3] is Cryptococcus neoformans. The settings on record: Concentration 32 ug.mL-1; ASSAY_TEST Inhibition of Fungal Growth; detection method Resazurin; Absorption (OD600-OD570); plate type 384well; NBS; CORNING #3640.

Potency and affinity values are given separately.

On to `CC(C)c1nnc2c(SCC(=O)Nc3cccc(Br)c3)nc3ccccc3n12`, for which the Inhibition in experiment [1] is 2.52%; in experiment [2], 2.36%; in experiment [3], -16.07%.

`Cc1cc2nn(CC(=O)Nc3ccc(F)c(F)c3)c(=O)n2c(Nc2ccc(F)c(C)c2)n1`: the Inhibition in experiment [1] was 10.55%; in experiment [2] it was 1.57%; in experiment [3] it was -7.1%.

With `CCC(C)NC(=O)Cn1nc2n(CC(C)C)c(=O)c3ccc(C(=O)NC4CCCCC4)cc3n2c1=O` (configuration not stated), the Inhibition in experiment [1] is 0.48%; in experiment [2], -1.97%; in experiment [3], -14.64%.

In the case of `CCc1ccc(N(Cc2cccc(Cl)c2)S(=O)(=O)c2cccn3c(C)nnc23)cc1`, the Inhibition in experiment [1] is recorded as 7.34%; in experiment [2], 9.1%; in experiment [3] it was -5.8%.

Turning to `O=C(Cn1nc2c(N3CCOCC3)nc3ccccc3n2c1=O)NCc1ccccc1Cl`, the Inhibition is -0.61% in experiment [1], 6.61% in experiment [2] and -3.24% in experiment [3].

For the compound `CCOc1ccc(-n2ccn3c(SCC(=O)Nc4cccc(Cl)c4)nnc3c2=O)cc1`, the Inhibition is on record as 10.12% in experiment [1], 2.64% in experiment [2] and -5.2% in experiment [3].

`Cc1ccc(-c2cc3c4nnc(CCC(=O)N5CCN(c6ccccc6F)CC5)n4ccn3n2)cc1C`: the Inhibition in experiment [1] was 8.56%; in experiment [2], 3.28%; in experiment [3], -23.24%.

As to `COc1ccc(CNC(=O)CCc2nnc3c(N4CCCCC4)nc4ccccc4n23)cc1OC`, the Inhibition was 15.18% in experiment [1], 6.91% in experiment [2] and -22.66% in experiment [3].

Take `O=S(=O)(c1ccc2nncn2c1)N(Cc1cccc(Cl)c1)c1ccc2c(c1)OCO2`: the Inhibition is 8.88% in experiment [1], 1.66% in experiment [2] and -13.77% in experiment [3].

For `Cc1ccc(Sc2nccn3c(=O)n(CC(=O)Nc4ccc(C)cc4Br)nc23)c(C)c1`, the Inhibition in experiment [1] is recorded as 10.73%; in experiment [2], 2.86%; in experiment [3], -20.37%.

`Cc1cc2nn(CC(=O)Nc3cccc(C)c3C)c(=O)n2c(Nc2ccc(F)c(C)c2)n1`: the Inhibition in experiment [1] was 8.99%; in experiment [2], 3.16%; in experiment [3] it was -7.96%.

With `Cc1[nH]c2ccccc2c1C(=O)CSc1nnc2c(=O)n(-c3ccccc3)ccn12`, the Inhibition in experiment [1] is given as 21.07%; in experiment [2] it was 0.47%; in experiment [3], -10.08%.

In the case of `CCC(Sc1nnc2c(=O)n(-c3ccc(F)cc3)ccn12)C(=O)Nc1cc(OC)cc(OC)c1` (configuration not stated), the Inhibition in experiment [1] is recorded as 12.14%; in experiment [2], -0.61%; in experiment [3] it was -13.06%.

As to `COc1cc(NC(=O)Cn2nc3c(Oc4ccccc4)nccn3c2=O)cc(OC)c1OC`, the Inhibition in experiment [1] is 10.24%; in experiment [2], 3.29%; in experiment [3] it was -9.79%.

On to `Cc1ccc(-c2cc3c4nnc(SCC(=O)Nc5ccccc5Br)n4ccn3n2)cc1`, for which the Inhibition in experiment [1] is 5.31%; in experiment [2] it was 5.08%; in experiment [3], -35.04%.

Regarding `Cc1c(Cl)cccc1NC(=O)Cn1nc2c3c4c(sc3ncn2c1=O)CCCCC4`, the Inhibition in experiment [1] was 9.28%; in experiment [2], 4.44%; in experiment [3], -27.44%.

For the compound `CCc1ccc(N(Cc2ccccc2F)S(=O)(=O)c2cccn3c(C)nnc23)cc1`, the Inhibition in experiment [1] is recorded as 6.64%; in experiment [2] it was 0.88%; in experiment [3], -9.4%.

With `CC1CCN(C(=O)Cn2nc3n(Cc4ccco4)c(=O)c4sccc4n3c2=O)CC1`, the Inhibition in experiment [1] is on record as 6.19%; in experiment [2], 0.21%; in experiment [3], -13.38%.

As for `CSc1ccc(CNC(=O)CCc2nnc3c(N4CCCCC4)nc4ccccc4n23)cc1`, the Inhibition in experiment [1] is reported as 12.88%; in experiment [2], 3.51%; in experiment [3], -30.87%.

In the case of `CC(C)CCn1c(=O)c2sccc2n2c(=O)n(CC(N)=O)nc12`, the Inhibition is 10.09% in experiment [1], -1.13% in experiment [2] and -22.72% in experiment [3].

On to `COc1ccc(N(Cc2ccc(Cl)cc2)S(=O)(=O)c2ccc3nncn3c2)cc1`, for which the results for the Inhibition in experiment [1], in experiment [2] and in experiment [3] were 10.04%, 4.11% and -7.19%, respectively.

`O=C(CCc1nnc2c(N3CCCCC3)nc3ccccc3n12)NCCc1ccc(Cl)cc1`: the Inhibition in experiment [1] is recorded as 17.22%; in experiment [2], 2.39%; in experiment [3] it was -25.04%.

With `O=S(=O)(Nc1ccc2c(c1)OCCO2)c1ccc2nncn2c1`, the Inhibition is recorded as 12.24% in experiment [1], 2.83% in experiment [2] and -7.84% in experiment [3].

On to `O=C(Cn1nc2c3cc(-c4ccc(F)cc4)nn3ccn2c1=O)N1CCCc2ccccc21`, for which the Inhibition is 8.12% in experiment [1], 1.02% in experiment [2] and -21.22% in experiment [3].

As to `Cc1ccccc1Nc1cc(C)n2c(=O)n(CCc3ccccc3)nc2n1`, the Inhibition in experiment [1] is on record as 8.17%; in experiment [2], 2.84%; in experiment [3], -4.15%.

Regarding `COc1ccc(NC(=O)Cn2nc3c(SC4CCCCC4)nccn3c2=O)cc1Cl`, the Inhibition in experiment [1] is reported as -2.37%; in experiment [2] it was 10.68%; in experiment [3], -22.74%.

For the compound `Cc1ccc(C)c(NC(=O)Cn2nc3ccc(-c4ccc(C)c(C)c4)nn3c2=O)c1`, the Inhibition in experiment [1] is recorded as -9.48%; in experiment [2], 0.94%; in experiment [3], -3.49%.

Take `Cc1nnc2c(SCC(=O)Nc3ccc4c(c3)OCCO4)nc3ccccc3n12`: the Inhibition in experiment [1] is 9.06%; in experiment [2] it was 1.7%; in experiment [3], -7.59%.

On to `COc1ccccc1N1CCN(C(=O)CSc2nnc3c(=O)n(-c4ccc(F)cc4)ccn23)CC1`, for which the values for the Inhibition in experiment [1], in experiment [2] and in experiment [3] were 11.85%, 1.66% and -8.01%, respectively.

Regarding `C=Cc1ccc(CSc2nnc3c(=O)n(-c4ccc(F)cc4)ccn23)cc1`, the values for the Inhibition in experiment [1], in experiment [2] and in experiment [3] were 9.66%, 4.46% and -8.26%, respectively.

On to `COCCCNC(=O)CSc1nnc2c(=O)n(Cc3ccc(F)cc3)ccn12`, for which the Inhibition in experiment [1] is reported as 13.69%; in experiment [2] it was 2.6%; in experiment [3] it was -25.66%.

With `COc1ccc(-c2cc3c4nnc(SCC(=O)Nc5ccc(OC)c(Cl)c5)n4ccn3n2)cc1`, the Inhibition in experiment [1] is listed as 6.25%; in experiment [2], 2.5%; in experiment [3] it was -21.63%.

For `Cc1ccc(NC(=O)Cn2nc3c(Sc4ccccc4)nccn3c2=O)c(C)c1`, the Inhibition was 7.2% in experiment [1], 3.33% in experiment [2] and -10.8% in experiment [3].

As for `COc1ccc(Cl)cc1NC(=O)Cn1nc2c(Sc3ccc(C)cc3C)nccn2c1=O`, the Inhibition in experiment [1] is recorded as 5.33%; in experiment [2] it was 2.63%; in experiment [3], -21.72%.

With `Cc1cc2nn(CC(=O)Nc3ccc(F)cc3F)c(=O)n2c(Nc2ccc(F)c(C)c2)n1`, the Inhibition in experiment [1] is on record as 11.68%; in experiment [2], 11.92%; in experiment [3] it was -8.52%.

As to `CCOC(=O)c1ccc(NC(=O)Cn2nc3ccc(SCc4ccc(Cl)cc4)nn3c2=O)cc1`, the figures for the Inhibition in experiment [1], in experiment [2] and in experiment [3] were 5.68%, 34.69% and -19.64%, respectively.

`N#Cc1ccc(NC(=O)Cn2nc3c(Oc4ccccc4)nccn3c2=O)cc1`: the Inhibition in experiment [1] is reported as 4.51%; in experiment [2] it was 0.35%; in experiment [3], -7.22%.

Turning to `Cc1ccc(Cn2nc3c(=O)n(-c4cccc(Cl)c4C)ccn3c2=O)cc1`, the Inhibition is listed as 10.23% in experiment [1], 6.45% in experiment [2] and -17.53% in experiment [3].

For the compound `CCOC(=O)c1cccc(NC(=O)Cn2nc3c(Oc4cccc(C)c4C)nccn3c2=O)c1`, the Inhibition is listed as -1.37% in experiment [1], -0.11% in experiment [2] and -1.74% in experiment [3].
